Records with an inconclusive call do not appear. Active and inactive are the calls of the source. The call rests on the fitted dose curve; in most records, active means well fitted curve in the direction sought with a large enough effect; inconclusive means small, poorly fitted or top-dose-only effect, or another doubt; inactive means no such curve, though single readings can be large; an effect the other way counts as inactive or inconclusive. Starred links: 1 amine or outer side, 2 acyl side, 3 side chain; linkers in the order of their positions; H or OH if unused. Positions of bridges follow the written chain, without caps; N, C: chain ends. Non-standard residues stand in square brackets, D forms with d. Residues, ends and D or L forms follow the SMILES beside them. Chains are numbered I, II in the order given. *: point of attachment. Actinocin(9to1) = Cc1c2oc3c(C)ccc(C(=O)[*:1])c3nc-2c(C(=O)[*:2])c(N)c1=O; NMeV = CN[CH](C(=O)O)C(C)C; Cbz = O=C(OCc1ccccc1)*; Sar = CNCC(=O)O
What was measured:
[1] = qHTS of pediatric cancer cell lines to identify multiple opportunities for drug repurposing: Primary screen for SK-N-MC cells (AID 1347093)
In short: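 Metabolically active cells were quantified by ATP-dependent luminescence (CellTiter-Glo, 15 min at room temperature) following 48 h treatment. Cells had been plated at 500-1,000 per well and settled for 5 h beforehand.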

[2] = qHTS of pediatric cancer cell lines to identify multiple opportunities for drug repurposing: Primary screen for BT-37 cells (AID 1347094)
In short: (§1)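 CRCs from 8- or 11-point titrations (lowest final 0.59 nM NPC, 0.78 nM MIPE). Cell viability: CellTiter-Glo after 48 h incubation, 15 min room-temperature development, luminescence imaging.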

[3] = qHTS of pediatric cancer cell lines to identify multiple opportunities for drug repurposing: Primary screen for NB-EBc1 cells (AID 1347095)
In short: as §1

[4] = qHTS of pediatric cancer cell lines to identify multiple opportunities for drug repurposing: Primary screen for U-2 OS cells (AID 1347096); further: nearly all actives have a fitted effect of over 50% in size
In short: (§2)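 Cells (500-1,000/well) rested 5 h, then received compounds for 48 h; metabolically active cells were measured by CellTiter-Glo luminescence. Final concentrations spanned up to 46 µM (MIPE, 11-point) or 0.59 nM-46 µM (NPC, 8-point) in primary screens, 11-point in follow-ups.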

[5] = qHTS of pediatric cancer cell lines to identify multiple opportunities for drug repurposing: Primary screen for SK-N-SH cells (AID 1347098); further: nearly all actives have a fitted effect of over 65% in size
In short: as §2

[6] = qHTS of pediatric cancer cell lines to identify multiple opportunities for drug repurposing: Primary screen for NB1643 cells (AID 1347099); further: nearly all actives have a fitted effect of over 50% in size
In short: as §1

[7] = qHTS of pediatric cancer cell lines to identify multiple opportunities for drug repurposing: Primary screen for LAN-5 cells (AID 1347100)
In short: as §2

[8] = qHTS of pediatric cancer cell lines to identify multiple opportunities for drug repurposing: Primary screen for BT-12 cells (AID 1347101); further: nearly all actives have a fitted effect of over 25% in size
In short: as §2

[9] = qHTS of pediatric cancer cell lines to identify multiple opportunities for drug repurposing: Primary screen for Saos-2 cells (AID 1347097); further: nearly all actives have a fitted effect of over 40% in size
In short: as §1

Measured: Potency
Potency means the concentration at half of the fitted maximal effect.

C[C@@H]1[C@H](C)CC[C@]2(C(=O)O)CC[C@]3(C)C(=CC[C@@H]4[C@@]5(C)C[C@@H](O)[C@H](O)[C@@](C)(CO)[C@H]5CC[C@]43C)[C@@H]12
not listed: [9]
inactive: all other assays above

CC(=O)O[C@H]1C[C@@H]2CC[C@H]3[C@H]4C[C@H]([N+]5(C)CCCCC5)[C@@H](OC(C)=O)[C@@]4(C)CC[C@@H]3[C@@]2(C)C[C@H]1[N+]1(C)CCCCC1
inactive: all assays above

C[C@](Cc1c[nH]c2ccccc12)(NC(=O)OC1C2CC3CC(C2)CC1C3)C(=O)NC[C@H](NC(=O)CCC(=O)O)c1ccccc1 (stereo partly specified)
inactive: [2] | [3] | [4] | [9]
active: [1] 20.9 µM

O=C1NC(O)CCN1[C@@H]1O[C@H](CO)[C@H](O)[C@H]1O (stereo partly specified)
not listed: [3]
inactive: all other assays above

C[C@]12C=CC(=O)N[C@@H]1CC[C@H]1[C@H]3CC[C@@H](C(=O)Nc4cc(C(F)(F)F)ccc4C(F)(F)F)[C@@]3(C)CC[C@@H]12
inactive: [1] | [2] | [4] | [5] | [8]
active: [9] 16.6 µM

CC(C)(C)c1nc2c3cc[nH]c(=O)c3c3cc(F)ccc3c2[nH]1
active: [1] 1.18 µM | [5] 9.61 µM | [7] 2.35 µM
inactive: [2] | [3] | [4] | [8]

Nc1nc(N)c2nc(-c3cccc(O)c3)c(-c3cccc(O)c3)nc2n1
active: [1] 1.48 µM | [2] 21.7 µM | [4] 23.5 µM | [9] 18.7 µM | [5] 19.2 µM | [6] 5.9 µM | [7] 11.8 µM | [8] 21.7 µM

Cc1c2oc3c(C)ccc(C(=O)NC4C(=O)NC(C(C)C)C(=O)N5CCCC5C(=O)N(C)CC(=O)N(C)C(C(C)C)C(=O)OC4C)c3nc-2c(C(=O)NC2C(=O)NC(C(C)C)C(=O)N3CCCC3C(=O)N(C)CC(=O)N(C)C(C(C)C)C(=O)OC2C)c(N)c1=O (stereo unspecified) (I: TVP[Sar][NMeV] / II: TVP[Sar][NMeV]; ester I:1-I:C, II:1-II:C; linker I:N-II:N via Actinocin(9to1); configuration not given here)
active: [1] 0.001 µM | [2] 0.001 µM | [4] 0.001 µM | [9] 0.001 µM | [5] 0.001 µM
inactive: [3]

CCOC(=O)[C@@H](N)Cc1ccc(-c2cc(O[C@H](c3ccc(Cl)cc3-n3ccc(C)n3)C(F)(F)F)nc(N)n2)cc1
inactive: [5]
active: [1] 16.6 µM | [2] 27.3 µM | [9] 18.7 µM | [8] 30.6 µM

C=CC[C@@H]1C=C(C)C[C@H](C)C[C@H](OC)[C@H]2O[C@@](O)(C(=O)C(=O)N3CCCC[C@H]3C(=O)O[C@H](C(C)=C[C@@H]3CC[C@H](O)[C@H](OC)C3)[C@@H](C)[C@@H](O)CC1=O)[C@@H](C)C[C@@H]2OC
inactive: [3] | [4]
active: [1] 8.33 µM | [2] 1.72 µM | [9] 1.87 µM | [5] 6.07 µM

CCOC(=O)N1CCN([N+]([O-])=NOc2ccc([N+](=O)[O-])cc2C#N)CC1
inactive: [5]
active: [1] 10.5 µM | [2] 7.69 µM

CC(C)C[C@H](NC(=O)CNC(=O)c1cc(Cl)ccc1Cl)B1OC(=O)CC(CC(=O)O)(C(=O)O)O1 (stereo partly specified)
active: [1] 0.0833 µM | [2] 0.344 µM | [3] 0.469 µM | [4] 0.743 µM | [9] 0.372 µM | [5] 0.215 µM | [6] 0.372 µM | [7] 0.118 µM | [8] 0.217 µM

CC(C)C[C@@H](C=O)NC(=O)[C@H](CC(C)C)NC(=O)[C@H](CC(C)C)NC(=O)OCc1ccccc1 (Cbz-Leu-Leu-Leu-aldehyde)
active: [1] 0.0833 µM | [2] 0.863 µM | [3] 0.166 µM | [4] 0.935 µM | [9] 0.743 µM | [5] 0.857 µM | [6] 0.372 µM | [7] 0.662 µM | [8] 1.53 µM

C[C@H]1[C@@H](OC(=O)CCC(=O)O)O[C@@H]2O[C@@]3(C)CC[C@@H]4[C@H](C)CC[C@@H]1[C@@]24OO3
active: [1] 0.935 µM | [2] 3.85 µM | [3] 1.66 µM | [5] 13.6 µM | [6] 4.18 µM | [7] 3.32 µM
inactive: [4] | [9]

CC1=C(C(=O)Nc2cc3cn[nH]c3cc2F)C(c2ccc(Cl)cc2F)N=C(c2ccnc(Cl)c2)N1 (stereo unspecified)
inactive: [4]
active: [1] 11.8 µM | [2] 24.3 µM | [3] 10.5 µM | [9] 5.9 µM | [5] 19.2 µM | [7] 9.35 µM

C=CC(=O)N1CCc2ccc(-n3c(=O)ccc4cnc5ccc(-c6cnn(C)c6)cc5c43)cc21
active: [1] 1.48 µM | [2] 6.11 µM | [3] 3.72 µM | [9] 2.96 µM | [5] 8.57 µM | [6] 2.35 µM

COc1cc(C(C)C)c(Oc2cnc(NC(CO)CO)nc2N)cc1I
inactive: [2] | [7]
active: [1] 1.05 µM | [3] 26.4 µM | [5] 1.08 µM | [6] 2.96 µM

CN(C)CC[C@H](c1ccc(Cl)cc1)c1ccccn1
active: [1] 10.5 µM
not listed: [5] | [6]
inactive: all other assays above

COc1cc2ncnc(Nc3cccc(Br)c3)c2cc1OC
active: [1] 0.0118 µM | [2] 24.3 µM | [9] 29.6 µM

CC(=O)OC[C@@H]1O[C@@H](n2ccc(=O)[nH]c2=O)[C@H](OC(C)=O)[C@H]1OC(C)=O
inactive: [1] | [2] | [3] | [4] | [8]

O=C(Nc1nnc(-c2ccco2)o1)c1cc(-c2ccccc2)nc2ccccc12
active: [1] 11.8 µM | [2] 27.3 µM | [3] 8.33 µM | [5] 30.4 µM | [7] 20.9 µM

N#Cc1c(NC(=O)c2cccc3ccccc23)sc2c1CCCC2
active: [1] 0.235 µM | [2] 1.09 µM | [3] 0.332 µM | [9] 0.132 µM | [6] 4.69 µM | [8] 1.09 µM

N#CC(=Cc1ccc(O)c(O)c1)C(=O)NCc1ccccc1
inactive: [4]
active: [1] 14.8 µM | [3] 23.5 µM

O=C(O)CCCCC(CCSCc1ccccc1)SCc1ccccc1 (stereo unspecified)
inactive: [2] | [4] | [8]
active: [1] 9.35 µM | [6] 10.5 µM

NC(=O)Nc1cc(-c2ccc(CN3CCOCC3)cc2)sc1C(N)=O
active: [1] 0.105 µM | [2] 21.7 µM | [3] 0.235 µM | [4] 18.7 µM | [9] 2.35 µM | [5] 1.36 µM | [6] 0.0296 µM | [7] 0.0332 µM | [8] 24.3 µM

Nc1nc2c(c(=O)[nH]1)N(C=O)[C@H](CNc1ccc(C(=O)N[C@@H](CCC(=O)O)C(=O)O)cc1)CN2
active: [2] 9.68 µM | [7] 10.5 µM | [8] 10.9 µM
not listed: [6]
inactive: all other assays above

CC(=O)ON=C1C(c2c(O)[nH]c3cc(Br)ccc23)=Nc2ccccc21
active: [1] 0.0118 µM | [2] 6.11 µM | [3] 5.26 µM | [9] 11.8 µM | [6] 16.6 µM | [8] 19.3 µM

c1ccc2c(Oc3nc(Nc4ccc(N5CCOCC5)cc4)c4ncn(C5CCCCC5)c4n3)cccc2c1
active: [1] 11.8 µM
not listed: [3] | [8]
inactive: all other assays above

Cn1cc(CNCC2CCN(c3ncc(C(=O)NO)cn3)CC2)c2ccccc21
active: [1] 0.0662 µM | [2] 0.109 µM | [3] 0.0935 µM | [4] 0.469 µM | [9] 0.148 µM | [5] 0.121 µM | [6] 0.148 µM | [7] 0.0526 µM

CCS(=O)(=O)Nc1ccc2[nH]c(O)c(C(=Nc3ccc(CN4CCCCC4)cc3)c3ccccc3)c2c1
active: [1] 0.118 µM | [2] 27.3 µM | [3] 0.187 µM | [4] 5.9 µM | [9] 0.662 µM | [5] 1.21 µM | [6] 0.118 µM | [7] 0.0372 µM | [8] 21.7 µM

C[C@H](NC(=O)Cc1cc(F)cc(F)c1)C(=O)N[C@H](C(=O)OC(C)(C)C)c1ccccc1
active: [1] 14.8 µM
not listed: [5] | [6]
inactive: all other assays above

NC(=O)c1cccc(-c2cccc(OC(=O)NC3CCCCC3)c2)c1
inactive: all assays above

COc1ccc([C@@H]2CNC(=O)C2)cc1OC1CCCC1
inactive: [3] | [4] | [7]
active: [1] 0.469 µM | [2] 27.3 µM | [5] 3.04 µM

C[C@@H](NCc1cc2ccccc2[nH]1)c1cccc2ccccc12
not listed: [1] | [3]
inactive: all other assays above

Source: PubChem BioAssay (NCATS)
